For test [1], the system named is Aerobactin synthetase IucA (Klebsiella pneumoniae). As to the kind of experiment: inhibition of K. pneumoniae IucA enzyme – biochemical, Tocris library, absorbance (AID 1345561).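 Further: 100% = enzyme without compound and 0% = no enzyme.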 The note with it: purified IucA enzyme assay, absorbance (OD) read-out; stronger effect = lower value;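 tested at 8 µM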.
Test [2] in a line: viability loss in pontine glioma line – cell-based, SU-DIPG-XIII, MIPE4.0, CellTiter-Glo, qHTS, dose response (AID 1347061; cut-off not given, nearly all actives have AC50 up to about 37 µM;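 further: cells exposed to compound for 48 hours before readout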). The note with it: CellTiter-Glo ATP luminescence. (Cellular ATP, detected with luciferase, serves as a proxy for viable cell number.)
Test [3] is described as follows: viability loss in pontine glioma line – cell-based, JHH-DIPG-1, MIPE4.0, CellTiter-Glo, qHTS, dose response (AID 1347062; cut-off not given, nearly all actives have AC50 up to about 27 µM;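 on AC50: cells exposed to compound for two days before readout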). To be noted: JHH-DIPG-1 viability, CellTiter-Glo ATP luminescence.
Test [4] is described as follows: viability loss in pontine glioma line – cell-based, SU-DIPG-IV, MIPE4.0, CellTiter-Glo, qHTS, dose response (AID 1347063; cut-off not given, nearly all actives have AC50 up to about 30 µM;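 further: compound exposure lasted 48 hours before the viability readout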). To be noted: CellTiter-Glo ATP luminescence.
Test [5] is described as follows: viability loss in pontine glioma line – cell-based, SU-DIPG-XIII, MIPE5.0, CellTiter-Glo, qHTS, dose response (AID 1347064; cut-off not given, nearly all actives have AC50 up to about 23 µM;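 on AC50: cells exposed to compound for 48 hours before the viability read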). The note with it: CellTiter-Glo ATP luminescence.
A short description of test [6]: growth inhibition of DIPG cells – cell-based, MIPE4.0 library, CellTiter-Glo luminescence, qHTS (AID 1347066; cut-off not given, nearly all actives have AC50 up to about 30 µM;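 further: cells exposed to compound for 48 hours before readout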). The note with it: SU-DIPG-VI viability, CellTiter-Glo ATP luminescence.
Test [7] has as its target Mitogen-activated protein kinase 7 (Homo sapiens) (UniProt Q13164). Nature of the test: Gal4-ERK5 driven luciferase induction – cell-based, HTS, primary screen (AID 1508626;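 active means luciferase signal above three times the same-plate solvent-only control wells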;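 further: luciferase driven by Gal4-ERK5 fusion binding five Gal4 sites before minimal TATA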). To be noted: HeLa Gal4-ERK5 transactivation, 18 h, at 5 µM, stronger effect = higher value.
Test [8] can be described thus: drug combination toxicity in non-malignant astrocytes – cell-based, BGB or cisplatin IC20 combos, cytotoxicity control for chromothriptic childhood tumor combination screen (AID 1671460; in the data active means inhibition above about 80%;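 further: cells exposed to compounds for 96 hours before viability readout; 0% = vehicle and 100% = killing control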). To be noted: Human astrocytes, viability inhibition, drug combinations, at 0.5 µM, stronger effect = higher value.
Test [9] is described as follows: compounds altering circadian rhythm period length – cell-based, LOPAC library, luminescence reporter (AID 2774).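 Further: values are relative to mean of DMSO wells on each plate.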 To be noted: circadian reporter cells, at 7 µM, actives lie on both sides.
Test [10] deals with Hepatitis C virus NS3 helicase. Nature of the test: blockers of NS3h binding to ssDNA – biochemical, fluorescence polarization, LOPAC1280 library, primary screen (AID 687035; in the data active means inhibition above about 37%). The note with it: Purified HCV NS3 helicase, Cy5-dT15 ssDNA binding fluorescence polarization; stronger effect = higher value; concentration not given here. (In general: In fluorescence polarisation assays a small probe gives low polarisation when free and higher when bound to something large.)

Test [11] is described as follows: compounds altering Cy5-DNA-NS3h complex signal – biochemical, LOPAC1280, artefact control for HCV NS3 helicase inhibitor project (AID 687037). The note with it: Cy5-DNA-NS3h complex fluorescence interference counterscreen. On the technique in general: Counterscreens check selectivity or assay interference.
Test [12] in a line: blockers of cellular phospholipid synthesis – cell-based, LOPAC library, screen 4, primary screen (AID 1347384). To be noted: animal cells, phospholipid biosynthesis inhibition screen; at 10 µM.
Test [13] can be described thus: compounds altering viability of human ES cells (AID 493140).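 Further: cells exposed to compounds for four days before counting.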 To be noted: human embryonic stem cell survival screen; stronger effect = higher value.
For test [14], the target named is NAD(+) hydrolase SARM1 (Homo sapiens) (UniProt Q6SZW1). Nature of the test: blocking NAD cleavage by SARM1 SAM-TIR – cell lysate, NAD-Glo luminescence (AID 1508614;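 active means compound whose remaining NAD level is above about 45 nM, limit read from the data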). To be noted: SAM-TIR HEK293T lysate NADase, at 1 µM, stronger effect = higher value.
Test [15] addresses ATP-dependent translocase ABCB1 (Homo sapiens) (UniProt P08183). As to the kind of experiment: P-glycoprotein substrate transport blockade – cell-based (AID 377; in the data active means fluorescence slope change above about 50%). The note with it: MDR1-expressing cells, fluorescent substrate accumulation slope; stronger effect = higher value; concentration not given here.
Test [16] is described as follows: compounds altering HSF1 focus formation in cells – imaging, Selleck Cancer Library (AID 1347162; in the data active means plate-normalised HSF1 focus index below about 0.46). The note with it: human cells, HSF1 nuclear foci imaging, at 10 µM; SSMD: measured here: HSF1 foci SSMD mean; cell count: measured here: cell number; plate-normalised HSF1 focus index: stronger effect = lower value.
[17] abbreviates: measured here: combo with BGB IC20.
The mark [18] stands for this setting: measured here: combo with cisplatin IC20.

A word on the remaining activity: it is the signal under treatment as a percentage of the control signal. As a reminder, the inhibition is the relative decrease from the control value, in per cent. What is called AC50 is the midpoint of the concentration-response curve, whichever way the signal moves.

Several values for one entry are separate records, joined by “and”; a condition that tells them apart may be missing. Identical values can stand only once. Records with an inconclusive call do not appear. Activity calls are given as the source filed them. Unless noted, how the calls were made is not given here.

Chain of Mitogen-activated protein kinase 7 (Homo sapiens) (Q13164 whole entry, looked up, the tested form may be a part): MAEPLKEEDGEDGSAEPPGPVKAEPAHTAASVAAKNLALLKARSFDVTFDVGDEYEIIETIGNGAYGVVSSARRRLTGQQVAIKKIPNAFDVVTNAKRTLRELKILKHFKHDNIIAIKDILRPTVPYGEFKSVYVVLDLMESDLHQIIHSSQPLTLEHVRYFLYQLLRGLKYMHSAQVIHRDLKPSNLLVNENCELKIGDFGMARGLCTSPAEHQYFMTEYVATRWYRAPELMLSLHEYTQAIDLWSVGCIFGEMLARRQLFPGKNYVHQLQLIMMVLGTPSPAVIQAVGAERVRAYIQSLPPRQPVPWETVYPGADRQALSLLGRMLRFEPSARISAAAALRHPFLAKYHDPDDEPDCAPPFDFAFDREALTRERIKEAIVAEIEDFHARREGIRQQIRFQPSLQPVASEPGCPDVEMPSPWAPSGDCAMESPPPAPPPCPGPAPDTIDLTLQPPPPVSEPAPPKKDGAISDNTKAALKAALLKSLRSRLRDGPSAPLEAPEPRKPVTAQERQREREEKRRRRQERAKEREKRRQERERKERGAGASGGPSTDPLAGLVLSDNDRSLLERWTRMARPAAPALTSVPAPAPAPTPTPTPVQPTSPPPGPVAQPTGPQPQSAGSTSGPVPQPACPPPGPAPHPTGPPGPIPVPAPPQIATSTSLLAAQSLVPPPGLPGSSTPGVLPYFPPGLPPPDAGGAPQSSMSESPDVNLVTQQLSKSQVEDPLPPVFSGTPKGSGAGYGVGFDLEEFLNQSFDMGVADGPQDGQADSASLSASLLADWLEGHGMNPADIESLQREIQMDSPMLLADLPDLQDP
Chain of NAD(+) hydrolase SARM1 (Homo sapiens) (Q6SZW1 whole entry, looked up): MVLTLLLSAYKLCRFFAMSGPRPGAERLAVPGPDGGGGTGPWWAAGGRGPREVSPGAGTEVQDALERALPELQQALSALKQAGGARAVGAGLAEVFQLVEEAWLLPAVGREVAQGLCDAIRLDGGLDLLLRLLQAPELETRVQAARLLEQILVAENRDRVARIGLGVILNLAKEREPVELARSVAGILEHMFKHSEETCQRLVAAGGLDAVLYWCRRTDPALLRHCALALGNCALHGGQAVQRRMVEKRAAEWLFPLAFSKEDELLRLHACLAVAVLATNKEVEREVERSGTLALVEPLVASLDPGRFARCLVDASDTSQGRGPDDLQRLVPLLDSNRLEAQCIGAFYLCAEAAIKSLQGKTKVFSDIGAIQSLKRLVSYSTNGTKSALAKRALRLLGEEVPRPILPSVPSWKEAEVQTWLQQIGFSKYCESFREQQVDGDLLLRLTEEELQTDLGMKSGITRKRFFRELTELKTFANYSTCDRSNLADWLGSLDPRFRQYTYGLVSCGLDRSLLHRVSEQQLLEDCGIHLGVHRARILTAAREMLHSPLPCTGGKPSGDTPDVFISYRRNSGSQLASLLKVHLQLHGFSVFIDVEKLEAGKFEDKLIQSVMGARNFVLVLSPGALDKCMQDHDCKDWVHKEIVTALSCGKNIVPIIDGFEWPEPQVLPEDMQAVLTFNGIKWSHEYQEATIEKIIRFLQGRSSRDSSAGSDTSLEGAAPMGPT
Chain of ATP-dependent translocase ABCB1 (Homo sapiens) (P08183 whole entry, looked up): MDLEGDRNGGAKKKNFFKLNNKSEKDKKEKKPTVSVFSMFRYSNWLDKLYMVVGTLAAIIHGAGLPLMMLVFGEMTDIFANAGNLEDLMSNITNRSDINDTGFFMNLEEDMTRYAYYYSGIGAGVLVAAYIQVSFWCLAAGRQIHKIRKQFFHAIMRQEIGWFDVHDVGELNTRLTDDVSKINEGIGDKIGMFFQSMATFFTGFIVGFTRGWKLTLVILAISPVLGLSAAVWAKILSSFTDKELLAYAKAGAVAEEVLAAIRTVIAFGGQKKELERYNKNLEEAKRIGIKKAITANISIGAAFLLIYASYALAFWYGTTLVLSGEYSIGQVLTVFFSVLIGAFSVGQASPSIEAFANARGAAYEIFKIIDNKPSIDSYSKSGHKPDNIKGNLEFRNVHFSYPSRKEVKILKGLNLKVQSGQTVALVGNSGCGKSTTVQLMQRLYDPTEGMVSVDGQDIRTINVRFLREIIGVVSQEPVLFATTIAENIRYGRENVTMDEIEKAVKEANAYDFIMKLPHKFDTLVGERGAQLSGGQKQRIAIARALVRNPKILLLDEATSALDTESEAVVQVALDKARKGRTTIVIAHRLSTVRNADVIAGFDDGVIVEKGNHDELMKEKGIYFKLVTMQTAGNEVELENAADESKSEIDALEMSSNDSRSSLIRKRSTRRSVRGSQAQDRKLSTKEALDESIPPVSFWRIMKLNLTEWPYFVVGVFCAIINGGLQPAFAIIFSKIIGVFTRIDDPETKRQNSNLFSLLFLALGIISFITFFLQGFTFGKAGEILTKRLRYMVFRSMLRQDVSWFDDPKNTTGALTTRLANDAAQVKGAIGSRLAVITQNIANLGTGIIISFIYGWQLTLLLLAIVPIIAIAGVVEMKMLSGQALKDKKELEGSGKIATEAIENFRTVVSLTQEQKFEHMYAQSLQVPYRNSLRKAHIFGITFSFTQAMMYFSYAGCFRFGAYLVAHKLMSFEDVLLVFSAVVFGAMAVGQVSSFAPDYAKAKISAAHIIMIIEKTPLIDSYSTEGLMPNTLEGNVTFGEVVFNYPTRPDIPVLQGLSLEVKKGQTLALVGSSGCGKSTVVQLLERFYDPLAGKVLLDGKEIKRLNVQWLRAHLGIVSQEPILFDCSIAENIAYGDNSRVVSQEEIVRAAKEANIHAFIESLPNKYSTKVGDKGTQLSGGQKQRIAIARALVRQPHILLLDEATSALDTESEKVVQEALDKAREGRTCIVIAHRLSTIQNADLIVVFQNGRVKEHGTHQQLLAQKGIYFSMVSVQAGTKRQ

Take `COc1cc(N)c(Cl)cc1C(=O)N[C@@H]1CCN(CCCOc2ccc(F)cc2)C[C@@H]1OC`: the remaining activity in test [1] is 111% (inactive).
Regarding `CO[C@H]1O[C@@H]2O[C@@]3(C)CC[C@H]4[C@H](C)CC[C@@H]([C@H]1C)[C@@]24OO3`, the result in [2], in [3], in [4], in [5] and in test [6] was inactive.
As to `C[C@]12C=CC(=O)C=C1CC[C@@H]1[C@@H]2[C@@H](O)C[C@@]2(C)[C@H]1CC[C@]2(O)C(=O)COC(=O)CCC(=O)O`, the luciferase signal in test [7] was 80 AU (inactive).
Turning to `CCN(CC)CCOc1ccc(C(=C(Cl)c2ccccc2)c2ccccc2)cc1`, the luciferase signal in test [7] is 68 AU (inactive).
As to `CO[C@H]1C=CO[C@@]2(C)Oc3c(C)c(O)c4c(O)c(c5c(nc6cc(C)ccn65)c4c3C2=O)NC(=O)C(C)=CC=C[C@H](C)[C@H](O)[C@@H](C)[C@@H](O)[C@@H](C)[C@H](OC(C)=O)[C@@H]1C`, the inhibition was -8.79% (inactive) and -10.8% (inactive) in test [8]; -1.97% and -5.46% in test [8] (setting [17]); -27% and -10.4% in [8] (setting [18]).
With `CC[C@]1(O)CC2CN(CCc3c([nH]c4ccccc34)[C@@](C(=O)OC)(c3cc4c(cc3OC)N(C)[C@H]3[C@@](O)(C(N)=O)[C@H](O)[C@]5(CC)C=CCN6CC[C@]43[C@@H]65)C2)C1` (some centres undefined), in [3], the half-maximal activity concentration (AC50) was 46.9 nM (active).
In the case of `CN1CCN(c2nc3cc(C(F)(F)F)ccc3n3cccc23)CC1`, in test [9], the period change was -0.085 h (inactive). Further, in test [10], the inhibition was -3% (inactive). For the same molecule, the fluorescence ratio (interference) in test [11] was 1 (inactive). In addition, the molecule was called inactive in [12].
In the case of `CCCCC[C@H](O)/C=C/[C@H]1[C@H](O)CC(=O)[C@@H]1CCCCCCC(=O)O`, the survival in test [13] is 35.2 (inactive) and 136 (inactive). Moreover, in test [1], the remaining activity is 115% (inactive). Also, the molecule was called inactive in test [2], in test [3], in [4] and in test [6].
In the case of `COCC1=C(C(=O)OC(C)OC(=O)OC(C)C)N2C(=O)[C@@H](NC(=O)/C(=N\OC)c3csc(N)n3)[C@H]2SC1` (some centres undefined), the remaining NAD in test [14] is 10 nM (inactive). For the same molecule, the luciferase signal in test [7] is 40 AU (inactive).
On to `C#C[C@]1(O)CC[C@H]2[C@@H]3CCC4=Cc5oncc5CC4(C)[C@H]3CCC21C` (some centres undefined), for which the period change in [9] was 0.035 h (inactive). The inhibition in [10] was 0% (inactive). In addition, the fluorescence ratio (interference) in [11] was 1 (inactive). In addition, the outcome in test [12] was inactive.
As for `CC(=O)N1CCN(c2ccc(OC[C@H]3CO[C@](Cn4ccnc4)(c4ccc(Cl)cc4Cl)O3)cc2)CC1`, the period change in [9] was -0.195 h (inactive). For the same molecule, in test [13], the survival was 3.25 (inactive). In test [10], the inhibition was -5% (inactive). Besides, the fluorescence ratio (interference) in test [11] was 1 (inactive). In test [1], the remaining activity is 114% (inactive). In test [3], the concentration at half-maximal activity (AC50) was 23500 nM (active). Further, the result in [12] was inactive. Further, the luciferase signal in [7] is 40 AU (inactive).
For the molecule `CN1CCc2cc(Cl)c(O)cc2[C@@H](c2ccccc2)C1`, the period change in test [9] was 0.17 h (inactive). Moreover, in test [10], the inhibition was -1% (inactive). Besides, the fluorescence ratio (interference) in test [11] was 1 (inactive). Besides, the remaining activity in [1] is 107% (inactive). For the same molecule, the outcome in test [12] was inactive.
Consider `Cc1sc(N)c(C(=O)c2cccc(C(F)(F)F)c2)c1C`, for which the remaining activity in [1] is 120% (inactive).
For `CO/N=C(/C(=O)N[C@@H]1C(=O)N2C(C(=O)O)=C(COC(N)=O)CS[C@H]12)c1ccco1`, the fluorescence slope change in [15] is -2.3% (inactive). The survival in [13] was 3.92 (inactive).
Regarding `COc1cccc2c1C(=O)c1c(O)c3c(c(O)c1C2=O)C[C@@](O)(C(=O)CO)C[C@@H]3O[C@H]1C[C@H](N)[C@@H](O)[C@H](C)O1`, the AC50 is 372 nM (active) in test [3], 833 nM (active) in test [4], 833 nM (active) in test [5] and 4180 nM (active) in [6]. For the same molecule, in test [16], the SSMD was -16.4. In test [16], this molecule showed a cell count of 7260. In addition, the plate-normalised HSF1 focus index in test [16] is 0.155 (active). Besides, the remaining NAD in [14] is 10 nM (inactive). Further, the luciferase signal in test [7] was 20 AU (inactive).
On to `CC[C@]1(O)CC2CN(CCc3c([nH]c4ccccc34)[C@@](C(=O)OC)(c3cc4c(cc3OC)N(C=O)[C@H]3[C@@](O)(C(=O)OC)[C@H](OC(C)=O)[C@]5(CC)C=CCN6CC[C@]43[C@@H]65)C2)C1` (some centres undefined), for which, in test [16], the SSMD came to 1.41, the cell count stood at 6460 and the plate-normalised HSF1 focus index was 1.08 (inactive).
Consider `CC(C)N=c1cc2n(-c3ccc(Cl)cc3)c3ccccc3nc-2cc1Nc1ccc(Cl)cc1`, for which the fluorescence slope change in [15] was 72.8% (active). In test [13], the survival is 11.8 (inactive). Also, the remaining NAD in test [14] is 10 nM (inactive). For the same molecule, in test [7], the luciferase signal is 104 AU (inactive). Also, the inhibition in test [8] was -9.92% (inactive); in test [8] (setting [17]), 3.64%; in [8] (setting [18]) it was -24.8%.
Consider `COc1cccc2c1C(=O)c1c(O)c3c(c(O)c1C2=O)C[C@@](O)(C(C)=O)C[C@@H]3OC1CC(N)C(O)C(C)O1` (some centres undefined), for which, in test [15], the fluorescence slope change is 95.8% (active). The survival in [13] was 2.17 (inactive). Also, in test [1], the remaining activity was 110% (inactive).
As for `Nc1nc2ccc(Cl)cc2c2nc(-c3ccco3)nn12`, in test [9], the period change was 0.275 h (inactive). Moreover, in test [10], the inhibition is -2% (inactive). Moreover, in test [11], the fluorescence ratio (interference) is 1 (inactive). In addition, the remaining activity in test [1] was 120% (inactive). The molecule was called inactive in test [12].
Turning to `Cc1c(O)c(=O)ccn1C`, the remaining NAD in test [14] is 10 nM (inactive).
Turning to `CC[C@@H]1C(=O)OC[C@@H]1Cc1cncn1C`, the remaining activity in test [1] was 110% (inactive).
Take `COc1cc([C@@H]2c3cc4c(cc3[C@@H](O[C@@H]3O[C@@H]5CO[C@@H](C)O[C@H]5[C@H](O)[C@H]3O)[C@H]3COC(=O)[C@H]23)OCO4)cc(OC)c1O`: the molecule was called inactive in [2], in test [3], in test [5] and in [6]. The molecule also yielded an SSMD in [16] of -0.198. This molecule yielded a cell count in [16] of 6820. Moreover, the plate-normalised HSF1 focus index in test [16] is 0.99 (inactive). Moreover, the luciferase signal in [7] was 48 AU (inactive).
Regarding `CN1[C@@H](CC(=O)c2ccccc2)CCC[C@H]1C[C@H](O)c1ccccc1`, in test [9], the period change is -0.145 h (inactive). The survival in test [13] was 11.3 (inactive). Also, in [10], the inhibition was 0% (inactive). In addition, the fluorescence ratio (interference) in test [11] is 1 (inactive). In addition, in test [1], the remaining activity was 122% (inactive). Also, the call in [12] was inactive.
Consider `CC(=O)SCC(Cc1ccccc1)C(=O)NCC(=O)OCc1ccccc1` (centres undefined), for which the fluorescence slope change in test [15] was 12.8% (inactive). Further, the survival in test [13] was 6.5 (inactive). Also, the half-maximal activity concentration (AC50) in [3] was 469 nM (active); in test [4], 833 nM (active). Besides, the molecule was called inactive in [5]. In addition, the remaining NAD in [14] was 10 nM (inactive).
For the molecule `CN1CCN2c3ncccc3Cc3ccccc3C2C1` (centres undefined), in test [1], the remaining activity was 106% (inactive). Besides, the outcome in test [2], in test [3], in [5] and in test [6] was inactive.
As for `CS(=O)(=O)c1ccc(-c2cc(Br)sc2-c2ccc(F)cc2)cc1`, the remaining activity in test [1] was 111% (inactive).

Values taken from PubChem BioAssay.
